Data: PubChem BioAssay (Tox21)
Values without a mark were called inactive. Inconclusive results are not listed. Where a call stands in place of a potency, no number is given. Activity calls are given as the source filed them. Unless noted, calls follow the shape of the dose curve; as a rule, active = well fitted curve in the direction sought with a large enough effect in the repeat runs; inconclusive = weak or mixed curves; inactive = no such curve, though single readings can be large; an effect the other way counts as inactive or inconclusive.

Tests used:
[1] = target: Thyrotropin receptor (Homo sapiens) (UniProt P16473); assay: qHTS assay to identify small molecule antagonists of the thyroid stimulating hormone receptor (TSHR) signaling pathway (AID 1259385; calls by dose curve; also: nearly all actives have a fitted effect of over 20% in size)
In short: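 TSHR-HEK293 cells were plated and held 18 h at 37C/5% CO2, then given compound plus Ro20-1724 and stimulated with TSH at 1.5 ng/mL final. After 30 min at room temperature, cAMP was detected with cAMP-d2/anti-cAMP-cryptate (1 h) by fluorescence.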

[2] = qHTS assay to identify small molecule agonists of the estrogen receptor alpha (ER-alpha) signaling pathway in the presence of an antagonist - cell viability counter screen (AID 1259386);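 also: series mostly up to about 92 µM; cells exposed to compounds for 22 h at 37 °C before the viability read; nearly all actives have a fitted effect of over 30% in size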
In short: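 Cell viability in VM7Luc4E2 cells (endogenous full-length ER-alpha) measured by CellTiter-Fluor fluorescence in the same wells as the luciferase screen. Cells pre-cultured 5 days in charcoal-stripped serum, then treated 22 h with compounds at 15 concentrations plus 10.0nM ICI-182,780.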

[3] = target: Progesterone receptor (Homo sapiens) (UniProt P06401); assay: qHTS assay to identify small molecule agonists of the progesterone receptor (PR) signaling pathway (AID 1346784; calls by dose curve; also: nearly all actives have a fitted effect of over 30% in size)
In short: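 Agonist qHTS: compounds pinned onto 3,000 PR-UAS-bla HEK 293T cells per well in charcoal-stripped serum medium, 16hr at 37C, then beta-lactamase activity measured by LiveBLAzer FRET fluorescence after 2 hours at room temperature.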

[4] = target: Progesterone receptor (Homo sapiens) (UniProt P06401); assay: qHTS assay to identify small molecule antagonists of the progesterone receptor (PR) signaling pathway (AID 1346795; active = well fitted inhibition curve with a large enough effect in the signal ratio in the repeat runs, not every such curve was filed as active; the % refers to the signal ratio)
In short: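 Antagonist mode with agonist R5020 at 1 nM final and 16 hr incubation at 37C. Reporter was beta-lactamase driven by UAS in HEK293T (PR-UAS-bla), 2% charcoal-stripped serum; signal from LiveBLAzer FRET substrate, 2 hr at room temperature.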

[5] = qHTS assay to identify small molecule antagonists of the progesterone receptor (PR) signaling pathway - cell viability counter screen (AID 1346798); also: series mostly up to about 92 µM; nearly all actives have a fitted effect of over 50% in size
In short: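 Cytotoxicity read as CellTiter-Glo luminescence (30 min, room temperature) in the same wells as the beta-lactamase readout. HEK293T PR-UAS-bla cells in charcoal-stripped 2% FBS received compound and R5020, then 16 h at 37C, 5% CO2.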

[6] = qHTS assay to identify small molecule agonists of the progesterone receptor (PR) signaling pathway - cell viability counter screen (AID 1346799; calls by dose curve; also: nearly all actives have a fitted effect of over 45% in size)
In short: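 Cytotoxicity measured by CellTiter-Glo luminescence (30 min, RT) in the same wells as the PR beta-lactamase agonist read. Those HEK293T cells had 16 h compound treatment at 37 C in 2% charcoal-stripped FBS medium.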

[7] = qHTS assay to identify small molecule antagonists of the TGF-beta/Smad signaling pathway - cell viability counter screen (AID 1346824); also: nearly all actives have a fitted effect of over 50% in size
In short: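 SBE-bla HEK 293T cells were plated overnight at 37 C, then given compounds in DMSO plus TGF-beta1 (added as 0.25 ng/mL solution) for 5 hr. After the bla read, CellTiter-Glo was added to the same wells and luminescence read after 30 min at room temperature.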

[8] = qHTS assay to identify small molecule agonists of the TGF-beta/Smad signaling pathway - cell viability counter screen (AID 1346829); also: top concentration of the series differs between compounds; nearly all actives have a fitted effect of over 45% in size
In short: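 Same-well cytotoxicity: CellTiter-Glo added after the 2 hr room-temperature beta-lactamase substrate step, luminescence measured 30 min later; cells had 5 hr of compound at 37 C.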

[9] = target: Thyrotropin-releasing hormone receptor (Homo sapiens) (UniProt P34981); assay: qHTS assay to identify small molecule antagonists of the thyrotropin-releasing hormone receptor (TRHR) signaling pathway (AID 1346877; active = well fitted inhibition curve with a large enough effect in the repeat runs, not every such curve was filed as active; also: series mostly up to about 51 µM)
In short: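 TRHR-expressing HEK293 cells loaded with calcium dye for 2 h at 37 C; compounds pre-incubated 5 min at room temperature before TRH challenge at 1 nM final. Intracellular calcium fluorescence read kinetically for 3 min; 15 concentrations in triplicate.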

[10] = target: Thyrotropin-releasing hormone receptor (Homo sapiens) (UniProt P34981); assay: qHTS assay to identify small molecule agonists of the thyrotropin-releasing hormone receptor (TRHR) signaling pathway (AID 1346891; calls by dose curve; also: series mostly up to about 58 µM)
In short: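 Agonist-mode intracellular calcium readout: kinetic fluorescence over 3 min at 1 s intervals after compound addition to TRHR-HEK293 cells (18 h seeded, 2 h dye-loaded at 37 C). Fifteen concentrations, triplicates.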

[11] = Human pregnane X receptor (PXR) small molecule agonists, qHTS cell viability counter screen (AID 1346977); also: nearly all actives have a fitted effect of over 50% in size
In short: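 Same-well viability read: CellTiter-Fluor added after 23 hr compound exposure, fluorescence measured 1 hr later. Cells were PXR-Luc HepG2 seeded at 2,000/well in 5% charcoal-stripped FBS medium, rested 5 hr before dosing at 37 C.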

[12] = Caspase-3/7 induction in HepG2 cells by small molecules, qHTS assay (AID 1346978); also: nearly all actives have a fitted effect of over 15% in size
In short: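 Wild-type HepG2 cells (2,000/well) were settled 5 h at 37 C, 5% CO2, then exposed to compounds in DMSO for 17 h. Caspase-3/7 activity was read by luminescence 30 min after adding Caspase-Glo 3/7 reagent at room temperature.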

[13] = Caspase-3/7 induction in CHO-K1 cells by small molecules, qHTS cell viability counter screen (AID 1346979); also: nearly all actives have a fitted effect of over 35% in size
In short: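 Cytotoxicity counter screen: CellTiter-Fluor added to compound-treated wild-type CHO-K1 cells at 16 h (37C, 5% CO2), fluorescence measured 1 h later; same wells as caspase-3/7 measurement.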

[14] = Caspase-3/7 induction in CHO-K1 cells by small molecules, qHTS assay (AID 1346980); also: nearly all actives have a fitted effect of over 15% in size
In short: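 Wild-type cells were seeded at 1,500 per well and settled 5 hr at 37 C, 5% CO2, then exposed to DMSO-dissolved compounds for 17 hr. Caspase-Glo 3/7 reagent was added, and luminescence was read after 30min at room temperature.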

[15] = target: Nuclear receptor subfamily 1 group I member 2 (Homo sapiens) (UniProt O75469); assay: Human pregnane X receptor (PXR) small molecule agonists, qHTS assay (AID 1346982); also: nearly all actives have a fitted effect of over 35% in size; also: potency is read from the fitted curve at half-maximal effect
In short: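 PXR-Luc HepG2 reporter cells (CYP3A4-driven luciferase) in 5% charcoal-stripped FBS medium, plated 5 h before compound addition, then treated 24 h at 37C. Luciferase read by ONE-Glo luminescence after 30 min at room temperature.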

[16] = qHTS assay to identify small molecule agonists of the TGF-beta/Smad signaling pathway (AID 1346859; active = well fitted activation curve with a large enough effect in the signal ratio in the repeat runs, not every such curve was filed as active; the % refers to the signal ratio; also: series mostly up to about 77 µM)
In short: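 Fluorescence (ex 405 nm; em 460 and 530 nm) was read 2 h after LiveBLAzer FRET substrate at RT. The preceding compound treatment of overnight-plated SBE-bla HEK293T cells lasted 5 h at 37 C.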

[17] = Caspase-3/7 induction in HepG2 cells by small molecules, qHTS cell viability counter screen (AID 1346981); also: series mostly up to about 92 µM; nearly all actives have a fitted effect of over 30% in size
In short: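 Wild-type HepG2 cells, 2,000/well, settled 5 hr at 37 C, 5% CO2 before compound addition. Viability read by CellTiter-Fluor fluorescence, reagent added after 16 hr compound exposure, then 1 hr at 37C, in the same wells as the caspase read.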

[18] = target: Nuclear receptor subfamily 1 group I member 2 (Rattus norvegicus) (UniProt Q9R1A7); assay: Rat pregnane X receptor (rPXR) activation by small molecules, qHTS assay (AID 1346983); settings: rPXR luciferase reporter cells, One-Glo luminescence, 24 h; hits give high values; also: nearly all actives have a fitted effect of over 20% in size
In short: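 Cell-based rPXR luciferase reporter assay, 2,000 cells per well, rested 5hr at 37 C before compound addition in DMSO, then 24 hr at 37 C. One-Glo reagent was added and luminescence read after 30 min at room temperature.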

[19] = target: Nuclear receptor subfamily 1 group I member 2 (Homo sapiens) (UniProt O75469); assay: CYP3A4 induction through human pregnane X receptor (PXR) by small molecules, qHTS assay (AID 1346984); also: nearly all actives have a fitted effect of over 40% in size
In short: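 DPX-2 HepG2 cells carrying a PXR response element and CYP3A4-promoter luciferase construct, treated with compounds 24 hr at 37C. Then P450-Glo CYP3A4 Luciferin-IPA substrate (3uM final) for 3 hr at 37C, One-Glo added, luminescence read.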

[20] = target: Nuclear receptor subfamily 1 group I member 2 (Homo sapiens) (UniProt O75469); assay: Human pregnane X receptor (PXR) activation by small molecules, qHTS assay (AID 1346985); also: nearly all actives have a fitted effect of over 40% in size
In short: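 DPX-2 cells (HepG2 co-transfected with a PXR response element and a CYP3A4-promoter luciferase construct) were seeded at 2,000 per well, rested 5 hr at 37C, then exposed to DMSO-dissolved compounds for 24 hr. Activation was read as luciferase luminescence.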

Thyrotropin receptor (Homo sapiens), sequence (P16473 whole entry, looked up): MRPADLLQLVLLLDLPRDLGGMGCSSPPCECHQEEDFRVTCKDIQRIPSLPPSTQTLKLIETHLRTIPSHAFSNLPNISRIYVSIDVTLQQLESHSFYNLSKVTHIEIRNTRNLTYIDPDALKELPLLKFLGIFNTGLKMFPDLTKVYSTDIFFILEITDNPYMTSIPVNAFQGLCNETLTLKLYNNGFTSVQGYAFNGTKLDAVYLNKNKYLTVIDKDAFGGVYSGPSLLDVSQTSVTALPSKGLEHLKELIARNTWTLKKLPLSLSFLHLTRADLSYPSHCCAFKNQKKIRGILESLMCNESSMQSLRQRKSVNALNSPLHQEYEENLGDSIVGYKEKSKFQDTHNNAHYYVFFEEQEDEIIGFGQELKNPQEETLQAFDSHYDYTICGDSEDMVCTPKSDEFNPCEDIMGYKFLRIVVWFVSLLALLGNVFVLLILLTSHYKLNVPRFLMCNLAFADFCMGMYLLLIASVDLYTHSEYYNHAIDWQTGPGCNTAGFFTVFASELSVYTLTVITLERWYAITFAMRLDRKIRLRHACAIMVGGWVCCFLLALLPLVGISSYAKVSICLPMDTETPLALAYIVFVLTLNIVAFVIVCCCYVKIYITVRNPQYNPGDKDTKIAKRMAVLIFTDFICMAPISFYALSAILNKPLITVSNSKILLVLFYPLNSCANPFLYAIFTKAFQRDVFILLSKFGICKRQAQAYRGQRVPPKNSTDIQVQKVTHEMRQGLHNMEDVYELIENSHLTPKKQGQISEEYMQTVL
Thyrotropin-releasing hormone receptor (Homo sapiens), sequence (P34981 whole entry, looked up): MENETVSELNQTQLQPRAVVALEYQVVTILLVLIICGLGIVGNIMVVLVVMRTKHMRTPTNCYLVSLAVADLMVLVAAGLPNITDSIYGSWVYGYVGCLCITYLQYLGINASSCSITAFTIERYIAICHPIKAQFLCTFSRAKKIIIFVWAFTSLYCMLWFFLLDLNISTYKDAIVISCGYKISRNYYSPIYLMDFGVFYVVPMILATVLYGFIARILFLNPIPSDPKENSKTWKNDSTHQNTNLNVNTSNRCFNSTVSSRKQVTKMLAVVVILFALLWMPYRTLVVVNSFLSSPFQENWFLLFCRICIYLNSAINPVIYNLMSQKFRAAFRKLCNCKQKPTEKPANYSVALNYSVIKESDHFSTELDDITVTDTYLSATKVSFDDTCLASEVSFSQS
Nuclear receptor subfamily 1 group I member 2 (Homo sapiens), sequence (O75469 whole entry, looked up): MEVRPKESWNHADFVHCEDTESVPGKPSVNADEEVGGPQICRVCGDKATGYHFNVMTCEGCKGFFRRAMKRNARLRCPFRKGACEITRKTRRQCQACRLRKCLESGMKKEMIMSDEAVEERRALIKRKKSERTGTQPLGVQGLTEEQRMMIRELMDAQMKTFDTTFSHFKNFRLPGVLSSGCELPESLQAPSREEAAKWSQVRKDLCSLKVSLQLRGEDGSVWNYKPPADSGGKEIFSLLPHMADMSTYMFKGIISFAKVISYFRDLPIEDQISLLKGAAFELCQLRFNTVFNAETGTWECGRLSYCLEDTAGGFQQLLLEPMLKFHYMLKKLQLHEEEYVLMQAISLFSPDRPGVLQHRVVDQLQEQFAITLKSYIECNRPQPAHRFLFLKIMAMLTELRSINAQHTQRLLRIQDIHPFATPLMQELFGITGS
Progesterone receptor (Homo sapiens), sequence (P06401 whole entry, looked up): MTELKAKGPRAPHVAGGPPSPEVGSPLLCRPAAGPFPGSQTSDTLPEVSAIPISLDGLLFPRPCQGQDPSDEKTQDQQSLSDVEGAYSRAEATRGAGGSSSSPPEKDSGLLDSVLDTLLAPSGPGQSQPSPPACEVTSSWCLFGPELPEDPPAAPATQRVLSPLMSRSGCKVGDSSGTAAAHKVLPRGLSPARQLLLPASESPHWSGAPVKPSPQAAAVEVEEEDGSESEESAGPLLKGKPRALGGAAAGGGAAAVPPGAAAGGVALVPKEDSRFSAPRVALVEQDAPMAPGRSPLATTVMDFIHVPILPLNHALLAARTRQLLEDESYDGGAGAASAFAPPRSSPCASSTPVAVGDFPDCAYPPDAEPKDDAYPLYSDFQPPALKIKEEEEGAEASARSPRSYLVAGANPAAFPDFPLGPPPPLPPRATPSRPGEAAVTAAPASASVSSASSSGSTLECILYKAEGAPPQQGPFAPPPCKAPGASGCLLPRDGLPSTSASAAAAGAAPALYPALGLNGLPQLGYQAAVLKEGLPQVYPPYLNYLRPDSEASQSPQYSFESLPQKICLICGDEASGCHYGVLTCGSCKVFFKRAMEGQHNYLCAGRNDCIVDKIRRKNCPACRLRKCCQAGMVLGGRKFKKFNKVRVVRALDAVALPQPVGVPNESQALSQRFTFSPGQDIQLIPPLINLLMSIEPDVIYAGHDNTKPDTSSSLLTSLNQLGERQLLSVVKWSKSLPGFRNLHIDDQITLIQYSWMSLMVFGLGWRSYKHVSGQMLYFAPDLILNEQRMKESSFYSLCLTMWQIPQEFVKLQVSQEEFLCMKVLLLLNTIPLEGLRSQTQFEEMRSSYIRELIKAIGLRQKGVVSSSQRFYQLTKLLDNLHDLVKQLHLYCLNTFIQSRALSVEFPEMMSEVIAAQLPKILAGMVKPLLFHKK
Nuclear receptor subfamily 1 group I member 2 (Rattus norvegicus), sequence (Q9R1A7 whole entry, looked up): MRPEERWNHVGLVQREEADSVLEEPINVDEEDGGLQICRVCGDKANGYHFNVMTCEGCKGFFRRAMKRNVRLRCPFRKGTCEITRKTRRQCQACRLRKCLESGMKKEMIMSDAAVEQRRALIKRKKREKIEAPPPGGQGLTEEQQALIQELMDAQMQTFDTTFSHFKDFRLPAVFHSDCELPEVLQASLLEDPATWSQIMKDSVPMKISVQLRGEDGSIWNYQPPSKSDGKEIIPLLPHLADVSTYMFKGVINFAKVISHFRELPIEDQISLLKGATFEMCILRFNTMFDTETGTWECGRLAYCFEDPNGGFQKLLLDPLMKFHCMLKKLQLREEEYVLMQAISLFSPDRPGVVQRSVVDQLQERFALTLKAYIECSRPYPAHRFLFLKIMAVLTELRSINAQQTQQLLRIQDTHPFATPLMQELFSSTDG

Row | SMILES | outcome [1] | Potency [2] | Potency [3] | Potency [4] | Potency [5] | Potency [6] | outcome [7] | outcome [8] | outcome [9] | outcome [10] | Potency [11] | Potency [12] | Potency [13] | outcome [14] | Potency [15] | outcome [16] | Potency [17] | max activation [18] [%] | Potency [19] | Potency [20]
1 | Cc1cccc2nccnc12 | inactive | inactive | inactive | inactive | inactive | inactive | inactive | inactive | inactive | inactive | inactive | inactive | inactive | inactive | inactive | – | – | – | – | –
2 | Oc1ccccc1-c1nnco1 | inactive | inactive | inactive | inactive | inactive | inactive | inactive | – | inactive | inactive | inactive | inactive | inactive | – | inactive | inactive | inactive | – | – | –
3 | Cc1ccccc1OCC(O)CO (centres undefined) | inactive | inactive | inactive | inactive | inactive | inactive | inactive | – | – | – | inactive | inactive | inactive | inactive | – | – | – | -0.0648 | – | –
4 | CCCC/C=C/C=C\C=O | inactive | inactive | inactive | inactive | inactive | inactive | inactive | inactive | – | – | inactive | inactive | inactive | inactive | 24.3 µM (active) | – | inactive | – | – | –
5 | O=C1c2ccccc2C(=O)C1c1ccccc1 | inactive | inactive | inactive | inactive | inactive | inactive | inactive | – | inactive | inactive | inactive | inactive | inactive | inactive | inactive | inactive | inactive | -1.16 | inactive | inactive
6 | O=C(O)c1cc(Cl)cc([N+](=O)[O-])c1Cl | inactive | inactive | inactive | inactive | inactive | inactive | inactive | inactive | inactive | inactive | inactive | inactive | inactive | – | inactive | – | inactive | – | – | –
7 | COCCc1ccc(OCC2CO2)cc1 (centres undefined) | inactive | inactive | inactive | inactive | inactive | inactive | inactive | – | inactive | inactive | inactive | inactive | inactive | inactive | inactive | – | inactive | – | – | –
8 | O=C1O[C@@H]2[C@@H](O)[C@H](O)O[C@@H]2[C@H]1O | inactive | inactive | inactive | inactive | inactive | inactive | inactive | – | inactive | inactive | inactive | inactive | inactive | inactive | inactive | – | – | – | – | –
